Data published in PubChem BioAssay (Tox21).
Unmarked numbers belong to inactive results. Results filed as inconclusive are left out. Entries that show only a call come without a potency. Activity calls are given as the source filed them. Calls follow the shape of the dose curve; as a rule, active = well fitted curve in the direction sought with a large enough effect in the repeat runs; inconclusive = weak or mixed curves; inactive = no such curve, though single readings can be large; an effect the other way counts as inactive or inconclusive.

Tests used:
[1] = qHTS RealTime-Glo MT Cell Viability Assay in HepG2 cells - 24 hour (AID 1224867); also: nearly all actives have a fitted effect of over 50% in size
Procedure, shortened: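 Viability was tracked continuously by NanoLuc luminescence from prosubstrate reduced by living HepG2 cells, at successive time points over 40 h of compound exposure. Cells with reagent were preincubated 5 h at 37 °C before compound addition.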

[2] = qHTS RealTime-Glo MT Cell Viability Assay in HEK293 cells - 32 hour (AID 1224868); also: nearly all actives have a fitted effect of over 50% in size; also: potency is read from the fitted curve at half-maximal effect; as to activity change, negative = cytotoxic: top concentration of the series differs between compounds
Procedure, shortened: (§1)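 Viability tracked continuously by luminescence as live cells reduce a prosubstrate for NanoLuc; HEK293 cells preincubated 5 h, compound-treated at 37 C, and read at 0, 8, 16, 24, 32 and 40 h.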

[3] = A CellTox Green Cytotoxicity Assay to monitor cytotoxicity in HEK293 cells - 0 hour (AID 1224869); also: nearly all actives have a fitted effect of over 50% in size
Procedure, shortened: (§2)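 Nonlytic real-time cytotoxicity: HEK293 + CellTox Green reagent plated, 5 h preincubation, pintool compound addition (23 nL in DMSO), 37 C for 40 h, fluorescence measured at successive time points.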

[4] = qHTS RealTime-Glo MT Cell Viability Assay in HepG2 cells - 40 hour (AID 1224870); also: nearly all actives have a fitted effect of over 50% in size
Procedure, shortened: (§3)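 Real-time viability: cells seeded at 600 per well together with NanoLuc and cell-permeant prosubstrate, compounds added after 5 h incubation. Luminescence tracked at 0, 8, 16, 24, 32 and 40 h of exposure.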

[5] = A CellTox Green Cytotoxicity Assay to monitor cytotoxicity in HEK293 cells - 40 hour (AID 1224871); also: nearly all actives have a fitted effect of over 45% in size
Procedure, shortened: as §2

[6] = qHTS RealTime-Glo MT Cell Viability Assay in HepG2 cells - 8 hour (AID 1224873); also: nearly all actives have a fitted effect of over 55% in size
Procedure, shortened: as §3

[7] = qHTS RealTime-Glo MT Cell Viability Assay in HEK293 cells - 40 hour (AID 1224874); details: RealTime-Glo luminescence; max response: active compounds read low; also: nearly all actives have a fitted effect of over 50% in size; also: potency is read from the fitted curve at half-maximal effect
Procedure, shortened: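 Cells were seeded together with NanoLuc luciferase and a prosubstrate that viable cells reduce to a luciferase substrate. After a 5 h incubation at 37 C/5% CO2, compounds were added and luminescence was measured repeatedly during 40 h of treatment.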

[8] = A CellTox Green Cytotoxicity Assay to monitor cytotoxicity in HEK293 cells - 24 hour (AID 1224875); also: series mostly up to about 77 µM; nearly all actives have a fitted effect of over 45% in size
Procedure, shortened: as §2

[9] = A CellTox Green Cytotoxicity Assay to monitor cytotoxicity in HepG2 cells - 16 hour (AID 1224876); also: nearly all actives have a fitted effect of over 45% in size
Procedure, shortened: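 Read-out is fluorescence of a cyanine dye excluded from live cells that stains DNA of dead HepG2 cells, with signal proportional to cytotoxicity. Plates were read at 0, 8, 16, 24, 32 and 40 h after compound addition.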

[10] = qHTS RealTime-Glo MT Cell Viability Assay in HEK293 cells - 16 hour (AID 1224872)
Procedure, shortened: as §1

CCOC(=O)CCc1ccccc1
outcome [1]: inactive
Potency [2]: inactive
Potency [3]: inactive
outcome [4]: inactive
Potency [5]: inactive
outcome [6]: inactive
max response [7]: 3.62%
Potency [8]: inactive
Potency [9]: inactive

O=C(Oc1ccccc1C(=O)O)c1ccccc1O
outcome [1]: inactive
Potency [2]: inactive
Potency [3]: inactive
Potency [5]: inactive
Potency [10]: inactive
outcome [6]: inactive
max response [7]: 4.65%
Potency [8]: inactive
Potency [9]: inactive

SCCSCCS
outcome [1]: inactive
Potency [2]: inactive
Potency [3]: inactive
outcome [4]: inactive
Potency [5]: inactive
outcome [6]: inactive
max response [7]: -1.15%
Potency [8]: inactive
Potency [9]: inactive

Cc1cccc(C(=O)O)c1[N+](=O)[O-]
outcome [1]: inactive
Potency [2]: inactive
Potency [3]: inactive
Potency [5]: inactive
Potency [10]: inactive
outcome [6]: inactive
max response [7]: 0.185%
Potency [8]: inactive
Potency [9]: inactive

C1=CCC(c2ccccc2)CC1 (stereo not drawn)
outcome [1]: inactive
Potency [2]: inactive
Potency [3]: inactive
outcome [4]: inactive
Potency [5]: inactive
outcome [6]: inactive
max response [7]: 4.33%
Potency [8]: inactive
Potency [9]: inactive

Nc1ccc(/C=C/c2ccc(N)cc2S(=O)(=O)O)c(S(=O)(=O)O)c1
activity change, negative = cytotoxicity [1]: 2.78% [at 0.29 µM]
activity change, negative = cytotoxic [2]: 0.295% [at 0.29 µM]
cytotoxicity [3]: 5.28% [at 0.29 µM]
activity change, negative = cytotoxic [4]: 0.506% [at 0.29 µM]
cytotoxicity increase [5]: -0.161% [at 0.29 µM]
viability change, negative = cytotoxic [6]: 5.84% [at 0.29 µM]
max response [7]: 2.9%
activity change [8]: 0.201% [at 0.29 µM, active compounds read high]
cytotoxicity increase [9]: -10.5% [at 0.29 µM]

C[C@H](CCC(=O)NCC(=O)O)[C@H]1CC[C@H]2[C@@H]3[C@H](O)C[C@@H]4C[C@H](O)CC[C@]4(C)[C@H]3C[C@H](O)[C@]12C
outcome [1]: inactive
Potency [2]: 9.49 µM (active)
Potency [3]: inactive
outcome [4]: inactive
Potency [5]: inactive
outcome [6]: inactive
Potency [7]: 9.49 µM (active)
Potency [8]: inactive
Potency [9]: inactive

C=C(C)C(=O)OC
outcome [1]: inactive
Potency [2]: inactive
Potency [3]: inactive
outcome [4]: inactive
Potency [5]: inactive
outcome [6]: inactive
max response [7]: -13.6%
Potency [8]: inactive
Potency [9]: inactive

CCCCCCCCCCCCCCCCCCN(C)C
outcome [1]: inactive
Potency [2]: inactive
Potency [3]: inactive
outcome [4]: inactive
outcome [6]: inactive
max response [7]: 0.677%
Potency [9]: inactive

O=c1[nH]c(=O)c2ccccc2o1
outcome [1]: inactive
Potency [2]: inactive
Potency [3]: inactive
Potency [5]: inactive
Potency [10]: inactive
outcome [6]: inactive
max response [7]: 1.98%
Potency [8]: inactive
Potency [9]: inactive

C[CH2][Ge]([Cl])([CH2]C)[CH2]C
outcome [1]: inactive
Potency [2]: inactive
Potency [3]: inactive
outcome [4]: inactive
Potency [5]: inactive
outcome [6]: inactive
max response [7]: 1.99%
Potency [8]: inactive
Potency [9]: inactive

CC(=O)OC(C)c1ccccc1 (stereo not drawn)
outcome [1]: inactive
Potency [2]: inactive
Potency [3]: inactive
outcome [4]: inactive
Potency [5]: inactive
max response [7]: 0.769%
Potency [8]: inactive
Potency [9]: inactive

Nc1ccnc(=O)[nH]1
outcome [1]: inactive
Potency [2]: inactive
Potency [3]: inactive
outcome [4]: inactive
Potency [5]: inactive
outcome [6]: inactive
max response [7]: 4.83%
Potency [8]: inactive
Potency [9]: inactive

CC(C)=CC(C)(C)C
outcome [1]: inactive
Potency [2]: inactive
Potency [3]: inactive
Potency [5]: inactive
Potency [10]: inactive
outcome [6]: inactive
max response [7]: 6.16%
Potency [8]: inactive
Potency [9]: inactive

N#CCCOCCOCCC#N
outcome [1]: inactive
Potency [2]: inactive
Potency [3]: inactive
outcome [4]: inactive
Potency [5]: inactive
outcome [6]: inactive
max response [7]: 9.79%
Potency [8]: inactive
Potency [9]: inactive

CCCCC(CC)COC(=O)c1ccccc1 (stereo not drawn)
outcome [1]: inactive
Potency [2]: inactive
Potency [3]: inactive
outcome [4]: inactive
Potency [5]: inactive
outcome [6]: inactive
max response [7]: 3.3%
Potency [8]: inactive
Potency [9]: inactive

O=C(COCCOCCOCC(=O)Nc1c(I)cc(I)c(C(=O)O)c1I)Nc1c(I)cc(I)c(C(=O)O)c1I
outcome [1]: inactive
Potency [2]: inactive
Potency [3]: inactive
outcome [4]: inactive
outcome [6]: inactive
max response [7]: 3.14%
Potency [9]: inactive

Cc1c(C(C)C)c(=O)n(-c2ccccc2)n1C
outcome [1]: inactive
Potency [2]: inactive
Potency [3]: inactive
outcome [4]: inactive
Potency [5]: inactive
outcome [6]: inactive
max response [7]: 3.94%
Potency [8]: inactive
Potency [9]: inactive

CC(C)(C)c1ccc(C=O)cc1
outcome [1]: inactive
Potency [2]: inactive
Potency [3]: inactive
outcome [4]: inactive
outcome [6]: inactive
max response [7]: 0.97%
Potency [8]: inactive
Potency [9]: inactive

CC(=O)c1ccc2c(c1)CCCC2
outcome [1]: inactive
Potency [2]: inactive
Potency [3]: inactive
outcome [4]: inactive
Potency [5]: inactive
max response [7]: -1.61%
Potency [8]: inactive
Potency [9]: inactive

CCOC(=O)CC(CC(=O)OCC)(OC(C)=O)C(=O)OCC
outcome [1]: inactive
Potency [2]: inactive
Potency [3]: inactive
Potency [5]: inactive
Potency [10]: inactive
outcome [6]: inactive
max response [7]: -6.27%
Potency [8]: inactive
Potency [9]: inactive

CCCCCCCCCCCCC
outcome [1]: inactive
Potency [2]: inactive
Potency [3]: inactive
outcome [4]: inactive
Potency [5]: inactive
outcome [6]: inactive
max response [7]: 7.99%
Potency [8]: inactive
Potency [9]: inactive

CC(=O)N(CC(O)CO)c1c(I)c(C(=O)NCC(O)CO)c(I)c(C(=O)NCC(O)CO)c1I (stereo not drawn)
outcome [1]: inactive
Potency [2]: inactive
Potency [3]: inactive
outcome [4]: inactive
Potency [5]: inactive
max response [7]: 6.97%
Potency [8]: inactive
Potency [9]: inactive

NC(=O)NNC(N)=O
outcome [1]: inactive
Potency [2]: inactive
Potency [3]: inactive
outcome [4]: inactive
Potency [5]: inactive
outcome [6]: inactive
max response [7]: 19.6%
Potency [8]: inactive
Potency [9]: inactive
